A selection: hits, their analogues and other compounds. The true share with any hit is near 3.2%.
ClpP mod: qHTS Assay for Activators of ClpP | AID 651965, 2013 | 340,000 compounds, 1.9% hits | purified B. subtilis ClpP, FRET peptide cleavage, 20 min | ATP-dependent Clp protease proteolytic subunit (Bacillus subtilis (strain 168)), P80244 | Potency, µM (titrated, usually from 57.5 µM), without a hit: at the top dose activity change, negative = active; active means well fitted falling curve with a large enough effect; inconclusive means small, poorly fitted or top-dose-only effect; inactive means no such curve, though single readings can be large or run the other way; further: the source files actives as falling curves though it sought activators and does not explain the sign; nearly all actives have a fitted effect of over 65% in size
Target sequence (P80244 whole entry, looked up): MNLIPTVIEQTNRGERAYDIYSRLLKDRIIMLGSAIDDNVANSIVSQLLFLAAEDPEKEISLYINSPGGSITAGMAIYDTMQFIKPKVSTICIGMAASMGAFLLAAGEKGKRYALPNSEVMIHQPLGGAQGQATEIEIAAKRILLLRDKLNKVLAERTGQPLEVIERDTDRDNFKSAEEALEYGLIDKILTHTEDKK
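ClpP 10 microg/mL final, pH 8 Tris/KCl buffer with BSA, glycerol, Tween-20; compound pinned in; FRET-FV substrate; RT 20 min; Ex320/Em430; ΔFRET vs ADEP 5.8 microM, DMSO, no enzyme.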
GLP1R ag: qHTS of GLP-1 Receptor Agonists. Potency, µM (highest dose often 45.6 µM), for inactives: at the top dose activation, usual class: activators. AID 624172, 2012. 380,000 compounds, 0.007% hits. HEK293 GLP-1R CRE-luciferase, luminescence, 4-6 h; cells express a hypersensitive GLP-1R form. Glucagon-like peptide 1 receptor (Homo sapiens), P43220; further: % of control where 0% means no effect
Target sequence (P43220 whole entry, looked up): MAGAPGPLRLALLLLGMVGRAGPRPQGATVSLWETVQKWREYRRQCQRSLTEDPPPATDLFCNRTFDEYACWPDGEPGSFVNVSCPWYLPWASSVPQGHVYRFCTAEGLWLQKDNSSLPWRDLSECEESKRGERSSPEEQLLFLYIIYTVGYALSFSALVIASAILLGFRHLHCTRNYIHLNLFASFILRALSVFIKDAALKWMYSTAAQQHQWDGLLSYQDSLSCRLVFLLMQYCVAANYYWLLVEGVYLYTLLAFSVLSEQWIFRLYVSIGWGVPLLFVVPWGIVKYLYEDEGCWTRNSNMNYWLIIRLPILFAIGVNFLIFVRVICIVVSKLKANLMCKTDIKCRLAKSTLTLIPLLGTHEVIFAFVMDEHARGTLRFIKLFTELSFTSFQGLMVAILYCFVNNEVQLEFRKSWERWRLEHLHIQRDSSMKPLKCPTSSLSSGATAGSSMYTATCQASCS
GLP1R cytotox: qHTS of GLP-1 Receptor Inverse Agonists: Cytotox Screen; HEK293 cAMP-luciferase reporter cells, luminescence, 24 h; Potency, µM (doses to about 38.3 µM), inactives show at the top dose activity change, negative = inhibition, actives largely listed as inhibitors; 410,000 compounds, 0.13% hits; AID 624418, 2012;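 further: loss of luciferase light is scored as toxicity; on the % scale 0 is the no-effect control and ±100 the full control effect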
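Here, cytotoxicity is scored as loss of luminescence. The MLSMR collection was tested on cells seeded in medium containing 10% Nu serum, with a 24 hr compound exposure preceded by 12 hours of culture.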
GLP-1R inv ag: qHTS of GLP-1 Receptor Inverse Agonists (Inhibition Mode) | Glucagon-like peptide 1 receptor (Homo sapiens), P43220 | HEK293 GLP-1R CRE-luciferase, luminescence, 24 h; GLP-1R form is constitutively active | Potency, µM (titrated, usually from 38.3 µM), for inactives: top-dose activity change, negative = inhibition, actives largely listed as inhibitors | 410,000 compounds, 1.6% hits; further: on the % scale 0 is the no-effect control and ±100 the full control effect; nearly all actives have a fitted effect of over 55% in size
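GLP-1R inverse agonism mode: basal reporter luminescence in engineered HEK293 cells measured after one day of compound exposure at 37 deg C, with a 12 min room-temperature detection step.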
The depositor's hits bear a star; ? = inconclusive; . = not tested or not shown. Unless noted, the call rests on the fitted dose curve; in most records, active means well fitted curve in the direction sought with a large enough effect; inconclusive means small, poorly fitted or top-dose-only effect, or another doubt; inactive means no such curve, though single readings can be large; an effect the other way counts as inactive or inconclusive. Potency means the concentration at half of the fitted maximal effect.

SMILES	ClpP mod	GLP1R ag	GLP1R cytotox	GLP-1R inv ag
Cc1ccc(-c2csc3ncnc(Oc4ccc5c(C)cc(=O)oc5c4)c23)cc1	28.2µM*	0.1%	2.8%	?
Cc1ccc(CNC(=S)Nc2ccc(NS(=O)(=O)c3ccc(C)cc3)cc2)cc1	-5.5%	0.4%	?	10µM*
O=c1oc2c3c(ccc2c2ccccc12)OCN(Cc1ccccc1Cl)C3	-9.3%	.	1.8%	8.5%
COCCCNC(=O)CSc1nc(-c2cccc(F)c2)[nH]c1-c1ccccc1	28.2µM*	.	6.0%	-17.1%
Cc1ccc(NC(=O)c2ccc(NC(=O)N3CCSc4ncccc43)cc2)cc1Cl	31.6µM*	.	0.6%	-17.7%
CN(CCOc1ccc(Cl)cc1)C(=O)c1cc(-c2ccco2)nc2ccccc12	28.2µM*	1.7%	?	10µM*
CCOC(=O)c1ccc(NC(=O)c2nc(SCc3ccccc3F)ncc2Cl)cc1	-21.4%	.	-1.7%	?
CC(CNC(=O)c1nnc(Cc2ccc(F)cc2)o1)c1ccccc1 (stereo not drawn)	-1.7%	.	-0.3%	?
Cc1cc(C(F)(F)F)c2c(C)nn(CCc3nn[nH]n3)c2n1	17.8µM*	-13.9%	-3.5%	4.1%
O=C1CC(c2nc3ccccc3[nH]2)CN1c1cccc(Cl)c1 (stereo not drawn)	1.2%	.	1.3%	-24.9%
Cc1cccc(-n2cc(-c3ccccc3)c3c(N4CCC(C)CC4)ncnc32)c1	28.2µM*	.	-19.1%	2.4%
CCCCCOc1ccc(C2C(C(C)=O)=C(C)Nc3ncnn32)cc1OC (stereo not drawn)	11.2µM*	3.2%	1.8%	-2.0%
O=C(O)c1cc(-c2ccc(Cl)s2)nc2ccccc12	.	-0.6%	17.8%	-24.7%
Cc1cccc(NC(=O)CCC(=O)c2cccs2)n1	3.55µM*	3.8%	-5.6%	-1.7%
O=C(O)c1c2c(nc3ccccc13)CCCC2	-2.5%	.	.	.
CCC(C(=O)OCC(=O)Nc1cc(C)ccc1OC)c1ccccc1 (stereo not drawn)	.	21.6%	-7.6%	10µM*
Nc1c(CC(=O)O)cccc1C(=O)c1ccccc1	.	-3.7%	.	.
CCCn1c(=O)sc2cc(NC(=O)c3ccccc3OCC)ccc21	10.0%	2.8%	1.1%	8.9%
Cc1cc(-c2ccc(C)c(S(=O)(=O)Nc3ccccn3)c2)on1	28.2µM*	.	15.2%	1.6%
CCCN1CNc2c(c(=O)[nH]c(=S)n2CCc2cc(Cl)cc(Cl)c2)C1	-1.5%	.	.	.
COC(=O)Cn1ncc2c3ccccc3n(C)c2c1=O	14.1µM*	15.6%	-5.5%	13.9%
O=C(C1CCN(c2nc3ccccc3[nH]2)CC1)N1CCN(c2cccc(Cl)c2)CC1	0.2%	.	-25.0%	-18.9%
CC(C)C[C@H](NC(=O)c1nc[nH]c1C(=O)N[C@@H](CC(C)C)C(=O)OC(C)(C)C)C(=O)OCc1ccccc1	2.3%	-2.9%	-13.3%	?
O=S(=O)(c1ccc(Cl)cc1)c1nnn2c1nc(NCc1ccc3c(c1)OCO3)c1sccc12	2.6%	.	1.5%	9.6%
Cc1cccc2cc(C#N)c(NCCNS(=O)(=O)c3ccc4c(c3)OCCO4)nc12	31.6µM*	24.3%	46.3%	0.0%
SMILES	ClpP mod	GLP1R ag	GLP1R cytotox	GLP-1R inv ag
COc1ccc(-c2noc(CNS(=O)(=O)c3ccc(NC(C)=O)cc3)n2)cc1	-5.9%	-4.5%	5.4%	13.1%
COc1cc(C)ccc1OCc1cc(C(=O)NC(c2ccccn2)C(F)(F)F)no1 (stereo not drawn)	-3.4%	5.8%	3.8%	12.6µM*
CC(C)C1N=C2c3ccccc3N=C(SCC#N)N2C1=O (stereo not drawn)	12.6µM*	-7.6%	0.9%	7.8%
CCNC(=O)[C@@H]1CCCN1C(=O)[C@H](CCCN=C(N)N)NC(=O)[C@H](CC(C)C)NC(=O)[C@@H](Cc1c[nH]c2ccccc12)NC(=O)[C@H](Cc1ccc(O)cc1)NC(=O)[C@H](CO)NC(=O)[C@H](Cc1c[nH]c2ccccc12)NC(=O)[C@H](Cc1cnc[nH]1)NC(=O)[C@@H]1CCC(=O)N1	.	-5.5%	.	.
CN(c1nc2c(c(=O)n(C)c(=O)n2C)n1CC(=O)c1ccccc1)C1CCCCC1	-0.2%	18.2%	-24.7%	7.94µM*
O=c1c2[nH]c3ccc(F)cc3c2ncn1CCCN1CCOCC1	20µM*	1.2%	5.9%	-0.7%
Cc1cc(C)cc(NC(=O)C2C3C=CC4(O3)C2C(=O)N(CCN2CCCCC2)C4C(=O)NC2CCCCC2)c1 (stereo not drawn)	0.7%	1.3%	6.3%	-17.5%
Cc1ccc(CN(Cc2ccco2)C(=O)c2cccc(C)c2)cc1	-3.6%	.	0.7%	11.2µM*
O=C(NC1CCCCCCC1)c1cc(F)c(F)cc1Cl	-1.0%	8.3%	2.2%	?
CCOC(=O)c1scc(-c2ccc(C)cc2)c1S(=O)(=O)N1CCN(c2ccccc2F)CC1	1.3%	.	34.2%	7.94µM*
Cc1cccc(Cn2cc(S(=O)(=O)c3ccc(Cl)cc3)c(=O)c3cc4c(cc32)OCO4)c1	-2.9%	.	27.9%	2.2%
COc1ccc(N2C(=O)c3ccccc3NC23CCCCC3)cc1	28.2µM*	-2.7%	-18.2%	1.9%
COc1ccc(Cc2c(-c3cccc(Cl)c3)nc3cc(C)c(Br)c(C)n23)c(C)c1	0.6%	-0.8%	0.3%	8.91µM*
CC(=O)n1nc(-c2cccnc2)nc1NCc1ccc(F)cc1	-1.2%	.	-1.2%	13.3%
COc1cc(NC(=O)CC2C(=O)N(c3ccccc3)C(=O)N2Cc2ccc(F)cc2)cc(OC)c1 (stereo not drawn)	0.2%	.	7.7%	-16.5%
COc1ccc(S(=O)(=O)N2CCC(C(=O)Nc3ccc(Oc4ccccc4)cc3)CC2)cc1OC	1.4%	.	-17.0%	-7.0%
COc1ccc(Br)cc1C1NC(c2ccc3c(c2)OCO3)=CC(c2ccccc2O)N1 (stereo not drawn)	-4.7%	.	.	.
Cc1ccc(C(=O)N2CCc3cc4c(cc3C2C)OCCCO4)cc1 (stereo not drawn)	-27.3%	-1.1%	-20.7%	11.2µM*
COc1ccccc1N1CCN(C(=O)c2cc(-c3ccccc3)nc3c2cnn3C(C)C)CC1	-3.9%	0.5%	4.2%	11.2µM*
COC(=O)c1ccc2c(=O)n(CCCCCC(=O)O)c(=O)[nH]c2c1	28.2µM*	-1.6%	-2.4%	1.5%
NC(=S)NS(=O)(=O)c1ccc(N)cc1	.	1.9%	.	.
COC(=O)c1ccc(C(=O)OC)c(NC(=O)COC(=O)C2CCC(C(C)(C)C)CC2)c1 (stereo not drawn)	28.2µM*	-6.7%	7.1%	8.3%
CCN1CCOC(=O)C1CC(=O)Nc1cccc(OC)c1 (stereo not drawn)	-3.0%	.	25.2%	5.4%
CN(C)N(Cc1ccccc1)C(=O)C(O)(c1ccccc1)c1ccccc1	-1.3%	-0.7%	-3.8%	12.6µM*
Cc1cc(C(F)(F)F)c2c(C)nn(-c3ccccc3)c2n1	28.2µM*	-3.4%	11.4%	3.7%
Cc1cc(O)c(/C=N/Nc2cccc(Cl)c2)c(=O)o1	-5.2%	0.9%	3.6%	2.82µM*
CCOC(=O)C1=C(C)NC(C)=C(C(=O)OCC)C1c1sccc1C	-4.3%	4.3%	-18.0%	7.94µM*
